Assay results: PubChem BioAssay (NCI)
The panel holds about 83,000 compounds, 20% with a hit somewhere; the sample as a whole holds those more often.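 Each cell line was grown in a 96-well plate and treated with one concentration of compound for 48 hours. Values below 10 were considered active.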 Values without a mark were called inactive. Active and inactive are the calls of the source.

Assays:
Experiment in all cases: NCI-60 one-dose screen, 48 h (100 = growth as untreated, 0 = no growth, -100 = all killed)
Conditions in all cases: 10 µM unless noted
NCI-H23 lung = system: NCI-H23 lung
NCI-H226 lung = system: NCI-H226 lung
NCI-H322M lung = system: NCI-H322M lung
HOP-62 NSCLC = system: HOP-62 NSCLC
NCI-H460 lung = system: NCI-H460 lung
HOP-92 NSCLC = system: HOP-92 NSCLC
NCI-H522 lung = system: NCI-H522 lung
A549/ATCC NSCLC = system: A549/ATCC NSCLC
786-0 renal = system: 786-0 renal
COLO 205 colon = system: COLO 205 colon
DU-145 prostate = system: DU-145 prostate
MALME-3M melanoma = system: MALME-3M melanoma
MDA-MB-231 breast = system: MDA-MB-231 breast
RXF 393 renal = system: RXF 393 renal
SF-268 CNS = system: SF-268 CNS
SF-295 CNS = system: SF-295 CNS
SF-539 CNS = system: SF-539 CNS
UACC-257 melanoma = system: UACC-257 melanoma
M14 melanoma = system: M14 melanoma
K-562 leukemia = system: K-562 leukemia

Compound	growth (NCI-H23 lung)	growth (NCI-H226 lung)	growth (NCI-H322M lung)	growth (HOP-62 NSCLC)	growth (NCI-H460 lung)	growth (HOP-92 NSCLC)	growth (NCI-H522 lung)	growth (A549/ATCC NSCLC)	growth (786-0 renal)	growth (COLO 205 colon)	growth (DU-145 prostate)	growth (MALME-3M melanoma)	growth (MDA-MB-231 breast)	growth (RXF 393 renal)	growth (SF-268 CNS)	growth (SF-295 CNS)	growth (SF-539 CNS)	growth (UACC-257 melanoma)	growth (M14 melanoma)	growth (K-562 leukemia)
COc1ccc(-c2nnc(SCC(=O)c3ccc(Cl)cc3)o2)cc1	93.9%	103%	108%	95.7%	110%	105%	76.3%	92%	96.9%	112%	108%	106%	98.7%	113%	101%	101%	95.6%	107%	106%	
CCC#CC[C@H](O)C/C=C1/C(=O)C=C[C@@H]1C/C=C\CCCC(=O)OC	-13.4% (active)	-62.8% (active)	48.1%	-8.26% (active)	-34.6% (active)	35.8%	-90.1% (active)	32.6%	-28.3% (active)	-23% (active)	23%	23.4%	12.7%	-74.1% (active)	23.8%	-25.6% (active)	-5.91% (active)	-6.54% (active)	5.13% (active)	
COc1ccc(CN2c3ccccc3Sc3ccccc32)cc1O	36.6%	71%	33.1%	36.3%	10%	50.4%	-40.4% (active)	24.2%	42.5%	-7.4% (active)	17.9%	71.9%	41.2%	-9.86% (active)	45.6%	4.23% (active)	-11% (active)	52.5%	14.4%	
CCOC(=O)c1sc(Nc2ccc(Cl)cc2)nc1C	19.3%	21.9%	53.4%	28.3%	19.3%	-20.9% (active)	-14.4% (active)	15.2%	25%	11%	35.5%	36.7%	1.04% (active)	10.9%	30%	16.3%	25.3%	7.95% (active)	12.9%	
CC(=O)c1cc2c(N)c(C(=O)Nc3cccc4ccccc34)sc2nc1C	34.6%	81.3%	45.4%	38.9%	7.21% (active)	61.6%	13%	22%	31.6%	-27% (active)	15.5%	56.2%	26.2%	10.4%	56.3%	19.8%	-15% (active)	59.8%	3.93% (active)	
C=C1C(=O)O[C@H]2[C@H]1CC/C(COC(=O)NCc1ccc(OC)c(OC)c1)=C\CC[C@@]1(C)O[C@@H]21	45.8%	85.9%	97.6%	87.8%	87.8%	66.2%	-65.5% (active)	97.9%	81.6%	8.26% (active)	28.6%	61.5%	55%	20.7%	79.8%	88.2%	42.9%	64.2%	61.5%	
O=C(Cc1ccc(/C=C/C(=O)c2ncc[nH]2)cc1)Nc1ccc(F)cc1	24.2%	61.3%	33.3%	20.5%	1.46% (active)	69.7%	22.2%	25.6%	23.7%	20.5%	15.9%	96.6%	22.6%	19.3%	27.7%	33.1%	-21.7% (active)	92.1%	54.9%	
CCOc1ccc(-n2nc(C(=O)Nc3cc(OC)c(OC)c(OC)c3)nc2-c2cc(OC)c(OC)c(OC)c2)cc1	85%	78.1%	89.2%	95.7%	92.1%	69.9%	65.9%	86.9%	77.1%	80.3%	99.1%	85.2%	50.5%	83.8%	92.1%	95.9%	87.8%	93.1%	91.5%	
CCCCC[C@H]1C/C=C2/C(=O)C=C[C@@H]2C/C=C\CCCC(=O)O1	-17.4% (active)	-65.1% (active)	-52.7% (active)	-46.3% (active)	-1.5% (active)	-39.5% (active)	-78.4% (active)	-23.6% (active)	-76.4% (active)	-47.6% (active)	-32.4% (active)	-24.8% (active)	7.59% (active)	-89.9% (active)	3.72% (active)	-33.5% (active)	-71.4% (active)	-49.4% (active)	-29.3% (active)	
CC(=O)OC[C@H]1O[C@H](OC(C)=O)[C@H](NC(=O)/C=C/CCl)[C@@H](OC(C)=O)[C@@H]1OC(C)=O	75.4%	109%	84.5%	96.1%	96.6%	76.6%	-64% (active)	87.6%	68%	74.9%	93.2%	83.2%	46.3%	75.2%	89.3%	87.5%	65.6%	64%	87.5%	
COc1ccc(SC2c3ccc(C)cc3Oc3nc(N)c(C#N)c(N)c32)cc1 (centres undefined)	-43.8% (active)	-63.9% (active)	5.34% (active)	-10.6% (active)	-49.6% (active)	-56.7% (active)	-90.3% (active)	19.9%	-95.4% (active)	-66.5% (active)	-88.3% (active)	-87.6% (active)	-86.5% (active)	-69.2% (active)	2.01% (active)	44.8%	-75.4% (active)	-74.8% (active)	-76.5% (active)	
COc1ccc(SC2c3cc(OC)c(OC)cc3Oc3nc(N)c(C#N)c(N)c32)cc1 (centres undefined)	-60.9% (active)	-70.9% (active)	-95% (active)	-42.1% (active)	-70% (active)	-19.9% (active)	-72.5% (active)	-51.7% (active)	-82.6% (active)	-79% (active)	-82.8% (active)	-68.9% (active)	-67.5% (active)	-79.5% (active)	-61.8% (active)	-69.5% (active)	-96.6% (active)	-43% (active)	-87.2% (active)	
COc1ccc(CN2c3ccccc3Oc3ccccc32)cc1O	33.8%	93.9%	56.3%	42.1%	13.3%	32.8%	-33.2% (active)	37.6%	43.2%	91.3%	36.8%	45.1%	56.6%	50.1%	57.4%	14.5%	16.3%	39.1%	18%	
CCc1nc(N)nc(N)c1C#CC(C)c1cc(-c2ccnc(C)c2)c2oc(C)nc2c1 (centres undefined)	5.82% (active)	44.7%	25.3%	-2.79% (active)	2.7% (active)	-0.67% (active)	18.2%	3.87% (active)	6.31% (active)	0.792% (active)	8.31% (active)	36.7%	25.6%	-5.33% (active)	1.29% (active)	5.73% (active)	-27.3% (active)	30.9%	-9.02% (active)	
COc1ccc(C(=O)/C=C/c2cccnc2Nc2cc(OC)c(OC)c(OC)c2)cc1	59.2%	41%	80.5%	48%	5.28% (active)	49.3%	14.8%	23.6%	39.2%	38.6%	31.9%	80.5%	49%	12.9%	14.9%	27.4%	4.67% (active)	35.8%	42.7%	
O=C(CN1C(=O)/C(=C/c2ccc(Cl)cc2)SC1=S)NCCCN1CCOCC1	97%	95.2%	104%	111%	101%	85.7%	96.9%		111%	116%	102%	90.7%	99.3%	105%	93.6%	93.2%	92.8%	101%	113%	94.2%
